# Bioassay records: PubChem, NMMLSC
# RGS4-Gao reg: human RGS4-Galphao interaction regulation. P09471. Multiplexed bead flow cytometry, RGS4-Galphao binding; actives lie on both sides. binding response (% of control), % at 10 µM. hit rate 0.33% among 220,000. AID 1415; in the data active = binding response below about 49% or above about 150%; inactive = in between;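 also: fluorescent Galphao activated with aluminum fluoride binding bead-coupled RGS4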
# Target sequence (P09471 whole entry, looked up): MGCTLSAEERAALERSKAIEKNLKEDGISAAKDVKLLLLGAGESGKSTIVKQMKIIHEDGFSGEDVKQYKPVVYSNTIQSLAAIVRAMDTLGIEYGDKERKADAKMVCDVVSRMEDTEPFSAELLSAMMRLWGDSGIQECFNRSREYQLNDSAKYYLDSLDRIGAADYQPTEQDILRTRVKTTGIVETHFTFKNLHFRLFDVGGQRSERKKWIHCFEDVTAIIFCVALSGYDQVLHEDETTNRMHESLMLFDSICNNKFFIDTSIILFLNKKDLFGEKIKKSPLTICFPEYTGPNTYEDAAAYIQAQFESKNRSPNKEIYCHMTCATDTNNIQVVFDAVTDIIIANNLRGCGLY
# Avidin bead fluor: compound fluoresces at 488/530 nm on avidin beads. fluorescence (KMESF) at 10 µM. hit rate 0.38% among 220,000. compound fluorescence 488/530 nm, flow cytometry; hits give high values; in the data active = fluorescence above about 47
# RGS8-Gao reg: human RGS8-Galphao interaction regulation | hit rate 0.34% among 220,000 | response (percent of control binding), % at 10 µM | multiplexed bead flow cytometry, RGS8-Galphao binding; actives lie on both sides | P09471; in the data active = response below about 60% or above about 140%; inactive = in between;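 also: Galphao activated as the GDP aluminium fluoride complex binding bead-coupled RGS8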
# GSH fluor: compound fluoresces at 488/530 nm on GSH beads; fluorescence (KMESF) at 10 µM; hit rate 0.25% among 190,000; GSH beads flow cytometry, compound fluorescence 488/530 nm; hits give high values; AID 1776; in the data active = fluorescence above about 89;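 also: glutathione beads carrying GST-tagged Bcl family fusion proteins plus one bare bead set; values are compound well signal with DMSO vehicle wells as background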
# RGS7-Gao: regulators of human RGS7-Galphao interaction; hit rate 0.35% among 220,000; binding response (% of control), % at 10 µM; Multiplexed bead flow cytometry, RGS7-Galphao binding; actives lie on both sides; in the data active = binding response below about 49% or above about 150%; inconclusive = no clear call, values can overlap the other calls; inactive = in between;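 also: fluorescent Galphao held in activated GDP-AlF4 state binding bead-coupled RGS7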
# RGS16-Gao: RGS16-Galphao interaction regulator (human); binding response (% of control), % at 10 µM; AID 1441; bead-based flow cytometry RGS16-Galphao binding, fluorescence; actives lie on both sides; O15492+P09471; hit rate 0.38% among 220,000;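 also: Galphao activated by GDP with aluminum fluoride before binding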
# RGS4-Gao HTS: RGS4-Galphao interaction regulator (human) | shares compounds with RGS16-Gao | multiplexed bead flow cytometry, RGS–Galpha-o binding | RGS4–Galpha-o binding response, % at 10 µM | hit rate 99% among 1,600;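 also: fluorescently labeled Galpha-o bound to GDP with aluminium fluoride binding biotinylated RGS beads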
# Target sequence (P09471 whole entry, looked up): as above
# Target sequence (P49798 whole entry, looked up): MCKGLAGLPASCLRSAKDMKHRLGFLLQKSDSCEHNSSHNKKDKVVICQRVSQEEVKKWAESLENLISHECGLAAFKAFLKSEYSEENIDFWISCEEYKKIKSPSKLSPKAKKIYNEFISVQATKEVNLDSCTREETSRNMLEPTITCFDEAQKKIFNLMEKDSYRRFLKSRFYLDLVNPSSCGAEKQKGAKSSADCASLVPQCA
# Biotin-avidin: interferes with biotinylated probe binding to avidin beads. AID 1783. 1,700 tested, under 10 active. streptavidin beads, fluorescein-biotin binding, flow cytometry. inhibition, % at 10 µM. shares compounds with RGS16-Gao;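 active = inhibition above 50%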;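 also: median green fluorescence of gated singlet beads compared with DMSO control wells; 0% = DMSO wells and 100% = complete loss of bead fluorescence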
# RGS8-Gao confirm: RGS8-Galphao interaction regulation, single point confirmation. shares compounds with RGS16-Gao. bead-based flow cytometry RGS8-Galphao binding, fluorescence; actives lie on both sides. binding response (% of control), % at 10 µM. hit rate 3% among 1,700. AID 1836; in the data active = binding response below about 72% or above about 130%; inactive = in between;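 also: Galphao activated as GDP AlF4 complex before binding bead RGS8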
# RGS7-Gao confirm: confirmation of regulators of human RGS7-Galphao interaction. shares compounds with RGS16-Gao. bead-based flow cytometry RGS7-Galphao binding; actives lie on both sides. response (percent of control binding), % at 10 µM. hit rate 7.8% among 1,700. AID 1837; in the data active = response below about 75% or above about 130%; inactive = in between;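 also: fluorescent Galphao activated with GDP and aluminum fluoride binding bead-coupled RGS7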
# RGS16-Gao conf: RGS16-Galphao interaction regulation, single point confirmation. shares compounds with RGS16-Gao. bead-based flow cytometry, RGS16-Galphao binding; actives lie on both sides. response (% of control binding), % at 10 µM. hit rate 4% among 1,700. AID 1838; in the data active = response below about 74% or above about 130%; inactive = in between;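 also: Galphao activated as the GDP aluminium fluoride complex binding bead-coupled RGS16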
# RGS4-Gao single: RGS4-Galphao interaction regulation, single point confirmation; shares compounds with RGS16-Gao; RGS4-Galphao binding, multiplexed bead flow cytometry; actives lie on both sides; AID 1840; hit rate 4% among 1,700; binding response (% of control), % at 10 µM; in the data active = binding response below about 74% or above about 130%; inactive = in between
# RGS19-Gao single: confirmation of regulators of human RGS19-Galphao interaction; shares compounds with RGS16-Gao; hit rate 5% among 1,700; bead-based flow cytometry RGS19-Galphao binding; actives lie on both sides; response (percent of control binding), % at 10 µM; in the data active = response below about 50% or above about 160%; inactive = in between;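 also: 100% = no compound control and 0% = blank background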
# * = called active by the depositor; i = inactive; u = inconclusive; x = not tested or not shown; + = active, no number; [ ] = dose if it differs, or a comment. This is a sample that favours compounds with a hit; in the whole collection about 1.2% have one here. Unless noted, no rule for the calls is given here.
SMILES,RGS4-Gao reg,Avidin bead fluor,RGS8-Gao reg,GSH fluor,RGS7-Gao,RGS16-Gao,Biotin-avidin,RGS8-Gao confirm,RGS7-Gao confirm,RGS16-Gao conf,RGS4-Gao single,RGS19-Gao single,others
CC(=O)Nc1ccc(S(=O)(=O)N2CCCC2C(=O)Nc2ccc3c(c2)OCCO3)cc1 (stereo not given),101,11,102,19,98,103,x,x,x,x,x,x,
C[N+](C)(CC#Cc1ccccc1)CC(=O)c1ccc(Cl)cc1,114,2,84,9,115,23*,1,98,99,98,101,98,RGS4-Gao HTS=114*
O=C(c1ccc(N2CCOCC2)cc1[N+](=O)[O-])N1CCOCC1,100,6,102,9,102,98,x,x,x,x,x,x,
Cc1ccc(C(=O)Nc2nc(COc3ccccc3)cs2)s1,x,x,x,44,x,x,-1,104,100,101,104,107,
COc1ccc(CN2CCC(C(=O)N3CCN(c4ccccc4F)CC3)CC2)cc1OC,135,25,141*[activator],25,141,184,x,x,x,x,x,x,RGS4-Gao HTS=135*
CN(C)/C=C1\C=C2C(=O)c3ccccc3N2C1=O,242*[activator],92*,137,x,u,224*[activator],1,143*[activator],355*[activator],268*[activator],271*[activator],374*[activator],
COc1cccc(NC(=O)CSC(N)=O)c1,98,11,104,23,99,97,x,x,x,x,x,x,
O=C(CN1C(=O)NC2(CCCC2)C1=O)NCCC1=CCCCC1,37*,14,31*,12,29*,27,-1,101,98,101,99,98,
COc1cc(/C=N/Nc2nc3ccccc3s2)cc([N+](=O)[O-])c1O,x,x,x,x,x,x,-3,96,96,95,101,91,
CC(C)(C)c1ccc(-c2noc(C(=O)NN)n2)cc1,83,4,69,x,u,14*,-1,107,111,105,110,112,RGS4-Gao HTS=83*
CCOc1ccc2nc(NC(=O)C(NS(=O)(=O)c3cccc4nsnc34)C(C)C)sc2c1 (stereo not given),153*[activator],2,131,22,137,118,0,101,105,103,103,105,
COc1ccccc1NC(=O)CCN1CCN(Cc2ccccc2)CC1,102,7,103,14,100,102,x,x,x,x,x,x,
O=C(Nc1nc2ccc(SC(F)F)cc2s1)c1ccc(NS(=O)(=O)c2ccc(F)c(F)c2)cc1,99,14,102,12,100,99,x,x,x,x,x,x,
CCCCn1c(=O)c(CCC(=O)OCC(=O)NCc2ccc(OC)c(OC)c2)nc2ccccc21,106,24,105,11,105,112,x,x,x,x,x,x,
CCN(CC)NC(=S)Nc1ccccc1,106,11,107,35,105,115,x,x,x,x,x,x,
CCc1c(C(=O)NNC(=S)NC2CCCCC2)csc1C,98,8,101,15,u,100,x,x,x,x,x,x,
CCOC(=O)c1cccc(-n2c(-c3ccc(OC)cc3)nc3nc4ccccc4nc32)c1,108,124*,98,15,179*[activator],101,0,96,103,100,101,90,RGS4-Gao HTS=108*
N#CCCSCc1ccc(C(=O)O)o1,99,17,100,25,104,101,x,x,x,x,x,x,
C=C(C)CCC1(C)NC(=O)N(c2ccccc2)N1 (stereo not given),41*,1,79,x,u,52,0,97,95,96,96,93,
Cc1sc2ncn(CC(=O)Nc3ccccc3F)c(=O)c2c1-c1ccccc1,96,24,97,32,95,98,x,x,x,x,x,x,
CCOc1ncccc1C(=O)OCc1nnc(-c2ccccc2)o1,x,x,x,40,x,x,-1,100,100,100,99,118,
O=C(CN1C2=NCCCN2c2ccccc21)c1ccc([N+](=O)[O-])cc1,104,9,110,18,112,114,x,x,x,x,x,x,
CC(C)c1ccccc1NC(=S)N(C)C,-47*,-3,10*,x,u,-25*,0,102,101,102,102,96,
Cn1c2c(c(=O)n(C)c1=O)CN(Cc1ccc3c(c1)OCO3)CN2,104,6,133,59,100,222*[activator],2,97,96,99,100,112,RGS4-Gao HTS=104*
O=C1COc2ccc(C(=O)COC(=O)CNC(=O)C3CCCCC3)cc2N1,153*[activator],12,145*[activator],13,167*[activator],154,1,94,92,98,93,102,
CS(=O)(=O)c1nc2ccccc2n1Cc1ccccc1,x,x,x,13,x,x,0,100,103,99,104,108,
Cc1ccc(CN2CCN(/N=C/c3cccnc3)CC2)cc1,110,6,125,12,110,260*[activator],3,99,100,99,98,85,RGS4-Gao HTS=110*
C=CCn1c(SCC(=O)NCc2ccco2)nc2ccccc2c1=O,96,10,96,25,93,98,x,x,x,x,x,x,
N/C(COc1cc(Cl)cc(Cl)c1)=N\O,93,7,95,x,u,96,x,x,x,x,x,x,
CCCNC(=O)CN(c1cccc(F)c1)S(C)(=O)=O,126,7,155*[activator],15,117,282,2,103,106,103,102,108,RGS4-Gao HTS=126*
